Source: PubChem BioAssay
Calls of active or inactive are those of the source. Unless noted, no rule for the calls is given here.

What was measured:
[1] = tested on: Wnt5a (protein binding on small-molecule microarray); assay: small molecules binding Wnt5a protein – biophysical, small-molecule microarray, 635/667 nm fluorescence, primary screen (AID 1142); details: 635 nm fluorescence, higher = more signal;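 also: fluorescence read at 667 nm with signal to noise per printed feature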
[2] = ATP-based viability of Huh7 replicon cells – cell-based, CellTiter-Glo luminescence, basal, 48 h, cytotoxicity control for HCV replication inhibitor project, primary screen (AID 1143); details: higher = more signal, called active from +8 up or from −8 down;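 also: Huh7 hepatoma cells carrying a hepatitis C replication reporter with no stimulus; test concentration not given here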
[3] = Pseudomonas biofilm growth suppression – PAO1 strain, BacTiter-Glo luminescence, LB-PBS, primary screen (AID 1144); details: P. aeruginosa PAO1 biofilm, 12 h, higher = more signal
[4] = basal CRE-LacZ reporter activity in PC12 – cell-based, unstimulated, primary screen (AID 1145); details: no forskolin, luminescence, 4.5 h, higher = more signal, called active from +8 up or from −8 down
[5] = forskolin-driven CRE-LacZ activity in PC12 – cell-based, CRE-LacZ reporter, forskolin-stimulated, primary screen (AID 1146); details: luminescence, 4.5 h, higher = more signal, called active from +8 up or from −8 down;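 also: PC12 cells with 6xCRE LacZ reporter stimulated by forskolin 10 µM; beta-galactosidase reporter signal reflecting CREB driven transcription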
[6] = biological target: Streptavidin (Streptomyces avidinii) (UniProt P22629); assay: compounds binding control protein streptavidin – biophysical, small-molecule microarray, 635/667 nm fluorescence, artefact control for SMM compound annotation, primary screen (AID 1147); details: higher = more signal;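 also: signal reflects streptavidin binding to arrayed compounds as a control protein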
[7] = probe aInhba binding on compound microarray – biochemical, small-molecule microarray, 635/667 nm fluorescence, primary screen (AID 1148); details: higher = more signal;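 also: score merges 667nm spot fluorescence with signal-to-noise for antibody binding to printed compounds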
Torsin-1A (Homo sapiens) [8] = biological target: Torsin-1A (Homo sapiens) (UniProt O14656); assay: TOR1A wild-type binding on microarray – cell lysate, small-molecule microarray, lysate, 635/667 nm, primary screen (AID 1149); details: COS7 hTOR1A-WT lysate, 635 nm fluorescence, higher = more signal
Torsin-1A (Homo sapiens) [9] = biological target: Torsin-1A (Homo sapiens) (UniProt O14656); assay: torsin A mutant lysate binding on microarrays – cell lysate, small-molecule microarray, COS7 lysate, 635/667 nm fluorescence, primary screen (AID 1150); details: COS7 hTOR1A mutant lysate, 635 nm fluorescence, higher = more signal;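 also: score pools 667 nm emission and signal to noise measuring lysate protein binding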
[10] = tested on: Sonic hedgehog protein (Shh); assay: Sonic hedgehog microarray binding compounds – biochemical, small-molecule microarray, 635/667 nm fluorescence, primary screen (AID 1151); details: 635 nm fluorescence, higher = more signal;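 also: Shh protein binding to compounds spotted on small-molecule microarray slides; score combines spot fluorescence intensity with signal-to-noise across triplicate slides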
[11] = optical density shifts of acrAB sulA E. coli – strain DRC41, OD650, 48 h, E. coli filamentation inducer project, primary screen (AID 1152); details: higher = more signal, called active from +8 up or from −8 down;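 also: E. coli MC1000 strain DRC41 lacking acrAB efflux pump and sulA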
[12] = probe aLefty1 binding on compound microarray – biochemical, small-molecule microarray, 635/667 nm fluorescence, primary screen (AID 1153); details: higher = more signal;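 also: score merges spot fluorescence with signal-to-noise ratio from the scanned slide images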
[13] = plasmodial surface anion channel blockers, osmotic lysis – cell-based, P. falciparum Indochina, OD700, 1 h, primary screen (AID 1154); details: P. falciparum Indochina infected RBC osmotic lysis, higher = more signal, called active from +8 up or from −8 down
[14] = plasmodial surface anion channel blockers, osmotic lysis – cell-based, P. falciparum Indochina, OD700, 2 h, primary screen (AID 1155);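 also: lysis reports solute entry through the parasite surface anion channel PSAC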; details: P. falciparum Indochina infected erythrocytes, higher = more signal, called active from +8 up or from −8 down
[15] = changes in parasitized red cell lysis, either direction – P. falciparum Indochina, OD700, 3 h, PSAC antagonist project, primary screen (AID 1156); details: P. falciparum-infected erythrocytes, osmotic lysis, higher = more signal, called active from +8 up or from −8 down
[16] = plasmodial surface anion channel blockers, osmotic lysis – cell-based, P. falciparum Indochina, OD700, 18 h, primary screen (AID 1157); details: P. falciparum Indochina infected erythrocytes, osmotic lysis OD700, 18 h; higher = more signal, called active from +8 up or from −8 down
[17] = S6 kinase pathway phospho-S6 level changes – cell-based, A549, cytoblot, luminescence, serum-stimulated, primary screen (AID 1158); details: 5 h, higher = more signal;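 also: serum-stimulated A549 lung adenocarcinoma cells; signal is phosphorylated S6 detected by cytoblot immunostaining with HRP secondary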
[18] = biological target: NADPH oxidase 2 (Homo sapiens) (UniProt P04839); assay: compounds shifting NOX2 Amplex Red fluorescence – cell-based, HEK293-NOX2, PMA-stimulated, NOX inhibitor project, primary screen (AID 1159); details: 45 min, higher = more signal, called active from +8 up or from −8 down; also: test concentration not given here
[19] = biological target: NADPH oxidase 4 (Homo sapiens) (UniProt Q9NPH5); assay: compounds shifting NOX4 Amplex Red fluorescence – cell-based, HEK293-NOX4, tetracycline-induced, NOX inhibitor project, primary screen (AID 1160); details: HEK293-NOX4, Amplex Red H2O2 fluorescence, 45 min; higher = more signal, called active from +8 up or from −8 down
[20] = biological target: NADPH oxidase 5 (Homo sapiens) (UniProt Q96PH1); assay: compounds shifting NOX5 Amplex Red fluorescence – cell-based, HEK293-NOX5, NOX inhibitor project, primary screen (AID 1161); details: HEK293-NOX5, ionomycin, 45 min, higher = more signal
NADPH oxidase 5 (Homo sapiens), sequence (Q96PH1 whole entry, looked up): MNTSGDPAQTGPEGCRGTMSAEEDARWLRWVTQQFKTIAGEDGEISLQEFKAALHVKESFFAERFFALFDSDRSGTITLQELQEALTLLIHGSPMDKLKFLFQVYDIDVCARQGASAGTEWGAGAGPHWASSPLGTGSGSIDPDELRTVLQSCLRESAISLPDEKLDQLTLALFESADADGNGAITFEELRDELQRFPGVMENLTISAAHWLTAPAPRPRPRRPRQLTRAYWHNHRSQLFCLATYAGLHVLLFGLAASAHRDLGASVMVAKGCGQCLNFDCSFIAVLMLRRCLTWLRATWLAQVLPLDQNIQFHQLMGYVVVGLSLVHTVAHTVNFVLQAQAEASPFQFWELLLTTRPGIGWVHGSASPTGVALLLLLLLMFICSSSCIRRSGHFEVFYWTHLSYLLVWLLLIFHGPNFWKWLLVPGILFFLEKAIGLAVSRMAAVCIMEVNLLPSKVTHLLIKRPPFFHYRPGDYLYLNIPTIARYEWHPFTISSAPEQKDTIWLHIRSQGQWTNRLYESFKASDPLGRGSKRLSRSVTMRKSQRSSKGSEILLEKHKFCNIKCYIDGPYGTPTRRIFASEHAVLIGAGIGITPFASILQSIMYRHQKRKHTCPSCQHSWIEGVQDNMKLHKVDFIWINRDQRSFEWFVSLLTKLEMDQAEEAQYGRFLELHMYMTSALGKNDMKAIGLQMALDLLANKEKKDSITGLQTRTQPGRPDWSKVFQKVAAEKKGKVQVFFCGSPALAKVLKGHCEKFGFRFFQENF

NADPH oxidase 2 (Homo sapiens), sequence (P04839 whole entry, looked up): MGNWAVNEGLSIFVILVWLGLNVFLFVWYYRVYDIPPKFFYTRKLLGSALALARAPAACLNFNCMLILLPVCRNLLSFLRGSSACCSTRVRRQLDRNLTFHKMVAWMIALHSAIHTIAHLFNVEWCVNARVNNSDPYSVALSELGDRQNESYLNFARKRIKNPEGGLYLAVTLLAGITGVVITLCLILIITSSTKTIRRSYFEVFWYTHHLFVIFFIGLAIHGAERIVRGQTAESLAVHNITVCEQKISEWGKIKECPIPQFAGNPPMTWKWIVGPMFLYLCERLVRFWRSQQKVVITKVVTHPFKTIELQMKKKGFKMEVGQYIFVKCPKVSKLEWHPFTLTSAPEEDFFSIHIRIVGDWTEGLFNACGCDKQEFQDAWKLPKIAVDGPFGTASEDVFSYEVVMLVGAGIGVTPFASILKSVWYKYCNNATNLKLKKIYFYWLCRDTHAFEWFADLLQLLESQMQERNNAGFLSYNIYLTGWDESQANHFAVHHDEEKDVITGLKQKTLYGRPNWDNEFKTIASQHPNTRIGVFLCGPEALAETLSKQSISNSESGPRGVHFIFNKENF
NADPH oxidase 4 (Homo sapiens), sequence (Q9NPH5 whole entry, looked up): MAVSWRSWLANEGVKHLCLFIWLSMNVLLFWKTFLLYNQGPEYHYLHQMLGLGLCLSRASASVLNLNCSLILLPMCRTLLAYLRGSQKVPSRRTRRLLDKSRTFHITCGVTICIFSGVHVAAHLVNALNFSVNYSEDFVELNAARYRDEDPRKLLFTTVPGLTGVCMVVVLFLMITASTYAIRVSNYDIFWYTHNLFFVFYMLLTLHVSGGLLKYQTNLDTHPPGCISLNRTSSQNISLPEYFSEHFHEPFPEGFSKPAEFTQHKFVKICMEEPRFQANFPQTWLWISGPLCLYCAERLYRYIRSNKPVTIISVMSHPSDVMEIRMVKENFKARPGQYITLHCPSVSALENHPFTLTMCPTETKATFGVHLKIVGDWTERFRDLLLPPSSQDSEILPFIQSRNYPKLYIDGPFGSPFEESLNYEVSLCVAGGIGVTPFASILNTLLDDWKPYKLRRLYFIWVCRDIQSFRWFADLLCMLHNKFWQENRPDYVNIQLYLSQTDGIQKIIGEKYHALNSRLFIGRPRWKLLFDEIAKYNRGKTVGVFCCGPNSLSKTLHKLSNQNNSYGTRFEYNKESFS
Streptavidin (Streptomyces avidinii), sequence (P22629 whole entry, looked up): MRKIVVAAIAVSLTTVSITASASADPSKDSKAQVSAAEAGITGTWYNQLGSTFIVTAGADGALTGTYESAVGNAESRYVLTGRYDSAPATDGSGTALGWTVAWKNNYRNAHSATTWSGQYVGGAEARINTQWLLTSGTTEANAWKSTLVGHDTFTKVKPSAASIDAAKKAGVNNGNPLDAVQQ
Torsin-1A (Homo sapiens), sequence (O14656 whole entry, looked up): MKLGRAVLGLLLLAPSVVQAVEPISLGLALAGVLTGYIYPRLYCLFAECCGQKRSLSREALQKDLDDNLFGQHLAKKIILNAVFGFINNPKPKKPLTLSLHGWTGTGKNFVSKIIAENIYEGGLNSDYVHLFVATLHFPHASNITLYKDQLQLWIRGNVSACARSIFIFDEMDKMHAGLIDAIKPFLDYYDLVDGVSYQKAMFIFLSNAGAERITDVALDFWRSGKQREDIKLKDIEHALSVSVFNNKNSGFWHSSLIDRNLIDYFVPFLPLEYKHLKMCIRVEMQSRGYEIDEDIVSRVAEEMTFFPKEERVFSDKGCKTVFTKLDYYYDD

| Compound | composite z-score [1] | z-score [2] | z-score [3] | z-score [4] | z-score [5] | composite z-score [6] | composite z-score [7] | composite z-score (Torsin-1A (Homo sapiens) [8]) | composite z-score (Torsin-1A (Homo sapiens) [9]) | composite z-score [10] | z-score [11] | composite z-score [12] | z-score [13] | z-score [14] | z-score [15] | z-score [16] | z-score [17] | z-score [18] | z-score [19] | z-score [20] |
| --- | --- | --- | --- | --- | --- | --- | --- | --- | --- | --- | --- | --- | --- | --- | --- | --- | --- | --- | --- | --- |
| COC(=O)[C@]1(CCC(=O)OC(C)(C)C)N=C(c2ccc(OCCCO)cc2)O[C@@H]1c1ccccc1CN=[N+]=[N-] | 0.714 | -4.56 (inactive) | 0.283 (inactive) | 1.77 (inactive) | -0.955 (inactive) | 0.0874 | 0.24 | -0.351 | -0.0282 | 0.712 | -1.68 (inactive) | 0.235 | 30.3 (active) | 28.3 (active) | -0.615 (inactive) | 5.71 (inactive) | -0.0021 | -3.48 (inactive) | -1.72 (inactive) | -2.41 |
| COc1cc2c(cc1OC)CN(C(=O)[C@@H]1[C@H]3C(=O)O[C@H](c4ccccc4)[C@H](c4ccccc4)N3[C@H](c3ccc(O)cc3)[C@@]13C(=O)Nc1ccccc13)CC2 | 0.33 | -4.24 (inactive) | -1.07 (inactive) | 0.685 (inactive) | -0.0307 (inactive) | 0.523 | 0.121 | 1.05 | 0.341 | 1.33 | 2.38 (inactive) | 0.154 | 1.32 (inactive) | 0.216 (inactive) | -0.287 (inactive) | -1.28 (inactive) | 2.99 | 0.00476 (inactive) | -0.339 (inactive) | -0.19 |
| COc1ccc([Si](C)(C)[C@H]2[C@H](CC(=O)N3Cc4ccccc4C[C@H]3CO)O[C@@]3(C(=O)N(Cc4cccc(N5CCC5=O)c4)c4ccccc43)[C@@H]2C)cc1 | 0.512 | -3.64 (inactive) | 0.187 (inactive) | 7.57 (inactive) | -0.86 (inactive) | -0.0369 | 0.0183 | 0.906 | 0.838 | 1.74 | -0.372 (inactive) | -0.0536 | 5.46 (inactive) | 1.63 (inactive) | 0.011 (inactive) | 1.09 (inactive) | -0.0301 | -1.15 (inactive) | -0.95 (inactive) | -1.44 |
| COc1ccccc1CN1C(=O)c2ccccc2[C@@H](C(=O)NC2CC2)[C@@H]1c1ccc(CO)cc1 | 0.845 | -0.132 (inactive) | 0.217 (inactive) | -0.709 (inactive) | -1.03 (inactive) | 0.53 | 0.297 | 0.848 | 0.385 | 1.8 | 0.818 (inactive) | 0.16 | 2.49 (inactive) | 0.873 (inactive) | 1.59 (inactive) | 0.818 (inactive) | -0.291 | 0.211 (inactive) | 0.48 (inactive) | 0.718 |
